About 83,000 compounds went through this panel and 20% of them were active in at least one assay; those are over-represented in the sample as a whole.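 Treatment: one concentration, 48 hours, 96-well format. Scoring: percent growth, with anything below 10 considered active.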 A number with no mark means an inactive call. Calls of active or inactive are those of the source.
Test system: HOP-92 NSCLC
Test: NCI-60 one-dose screen, 48 h (100 = growth as untreated, 0 = no growth, -100 = all killed)
Conditions: 10 µM unless noted

**Q.** `Cc1cc2c([nH]1)CSc1cc(S(=O)(=O)c3ccccc3)c(=O)[nH]c1-2` was tested. Which growth did it give?
**A.** 16.3% [100 µM]

**Q.** How did the growth turn out when `CC1=C(Nc2ccc(N3CCN(C)CC3)cc2)C(=O)c2cncnc2C1=O` was run?
**A.** -28.6% (active)

**Q.** With `CCCCCCC1(C)NCCO1` (stereo not drawn) as the compound, how does the growth read?
**A.** 102%

**Q.** For `C#CCOc1cccc(Nc2ncnc3ccc(NC(=O)CCl)cc23)c1`, which growth is on record?
**A.** -76.5% (active)

**Q.** How did the growth turn out when `COc1ccc(C(=O)C2C(c3ccc(OC)cc3)CN(C)C23C(=O)Nc2ccccc23)cc1` (stereo not drawn) was run?
**A.** 83%

**Q.** Which growth does the source give for `CCN(CC)CCNC(=O)c1cn2ncnc(Oc3ccc(NC(=O)Nc4ccc(Cl)c(C(F)(F)F)c4)c(F)c3)c2c1C` here?
**A.** 22.1%

**Q.** For `CC(=O)OCc1nc(C#N)c(N(C)C)o1`, which growth is on record?
**A.** 83%

**Q.** For `CN[C@]12CC3(C=CC(=O)C=C3)O[C@@]1(Cc1ccc(OC)cc1)N(C)C(=O)N2`, which growth is on record?
**A.** 39.3%

**Q.** How did the growth turn out when `C=C(CNCCc1ccc(O)cc1)[C@@H]1CC[C@]2(CO)CC[C@]3(C)[C@H](CC[C@@H]4[C@@]5(C)CCC(NCCO)C(C)(C)[C@@H]5CC[C@]43C)[C@@H]12` (stereo partly drawn) was run?
**A.** -62.6% (active)

**Q.** For `O=C1/C(=C\c2cn(-c3ccccc3)nc2-c2ccc(-c3cccs3)cc2)CCc2ccccc21`, which growth is on record?
**A.** 78.7%

**Q.** Which growth does the source give for `Cc1ccc(-c2nn(-c3ccccc3)cc2C=C2C(=O)ON=C2C(C)C)cc1` here?
**A.** 86%

**Q.** `CC/C(=C(/c1ccc(Cl)cc1)c1ccc(OCCN2CCCC2)cc1)c1ccc(OC)cc1` was tested. Which growth did it give?
**A.** 67%

**Q.** With `Cc1c(-c2nc3ccc(F)cc3c(=O)[nH]2)c2ccccc2n1C` as the compound, how does the growth read?
**A.** 60.5%

**Q.** With `COC1=CC(c2ccc[nH]2)=N/C1=C\c1[nH]c(C)c(C(=O)OCc2ccccc2)c1C` as the compound, how does the growth read?
**A.** -26.3% (active)

**Q.** `COc1ccc(C/C(C)=C(/c2ccc(OCCN3CCCCC3)cc2)c2ccc(OC(=O)NCc3ccccc3)cc2)cc1` was tested. Which growth did it give?
**A.** -92.7% (active)

**Q.** For `CC(C)N1CN2C(=S)NC3C2N(C1)C(=S)N3C` (stereo not drawn), which growth is on record?
**A.** 101%

**Q.** Which growth does the source give for `CCCCN[C@H]1CC[C@@]2(C)[C@@H](CC[C@@]3(C)[C@H]2[C@H](O)C[C@H]2/C(=C(\CCC=C(C)C)C(=O)OC)[C@@H](OC(C)=O)C[C@@]23C)[C@@H]1C` here?
**A.** 86.5%

**Q.** How did the growth turn out when `O=[N+]([O-])c1ccc(-c2nc(N3CCOCC3)c3c4c(sc3n2)CCCC4)cc1` was run?
**A.** 111%

**Q.** For `COc1cc(N2C(=O)[C@H](O)C2c2ccc(SC)cc2)cc(OC)c1OC` (stereo partly drawn), which growth is on record?
**A.** 26.1%

**Q.** `C#Cc1ccc(NC(=O)c2ccc(/C=C/C(=O)c3nccn3C)cc2)cc1` was tested. Which growth did it give?
**A.** -25.4% (active)

**Q.** With `Cc1nnc(NC(=O)c2nc(S(=O)(=O)Cc3ccc(F)cc3)ncc2Cl)s1` as the compound, how does the growth read?
**A.** -85.7% (active)

**Q.** Which growth does the source give for `Cc1ccccc1/C=C1\CN(C(=O)OC(C)(C)C)C/C(=C\c2ccccc2C)C1=O` here?
**A.** 82.6%

**Q.** `C[C@]12C=CC(=O)C=C1CCC1C2[C@@H](O)C[C@@]2(C)C1CC[C@]2(O)C(=O)COC(=O)CCC(=O)O` (stereo partly drawn) was tested. Which growth did it give?
**A.** 87.1%

**Q.** With `O=C(Cn1c2c(c3ccccc31)CCCC2)Nc1ccc(-c2nc3ccccc3s2)cc1` as the compound, how does the growth read?
**A.** 89.6%

**Q.** Which growth does the source give for `Cc1cc(Cl)ccc1Nc1nc(C(F)(F)F)ccc1C(=O)N/N=C/c1ccc([N+](=O)[O-])cc1` here?
**A.** -31.6% (active)

**Q.** `O=C(Nn1c2c(sc1=NCc1ccccc1)C(=O)c1ccccc1C2=O)c1cc2ccc1CCc1ccc(cc1)CC2` was tested. Which growth did it give?
**A.** 127%

**Q.** Which growth does the source give for `CC(C)c1ccc(COCc2cc(CN3CCCC3)c(O)c3ncccc23)cc1` here?
**A.** -5.15% (active)

**Q.** With `Cn1cccc1C(=O)C1C(c2cccc([N+](=O)[O-])c2)C2C3CCCCC3CN2C12C(=O)Nc1ccc(Cl)cc12` (stereo not drawn) as the compound, how does the growth read?
**A.** 35%

Test system: NCI-H522 lung
Test: as above
Conditions: 10 µM unless noted

**Q.** For `COc1cc(C(=O)n2nc(N3CCN(C)CC3)c3cc(N)ccc32)cc(OC)c1OC`, which growth is on record?
**A.** -7.31% (active)

**Q.** How did the growth turn out when `O=C1N[C@@H]2NC(=[N+]3CCOCC3)N[C@@H]2N1` was run?
**A.** 92.9%

**Q.** For `N#Cc1c(N)nnn1Cc1cc(=O)oc2c1ccc1ccccc12`, which growth is on record?
**A.** 78.1%

**Q.** With `COc1cc(OC)cc(C2=C3CC[C@@H]4[C@H](CC[C@]5(C)C(=O)CC[C@@H]45)C3=CC3C(O)c4cccnc4N4C(=O)COC234)c1` (stereo partly drawn) as the compound, how does the growth read?
**A.** 90.3%

**Q.** With `C=C(C)[C@@H]1CC[C@]2(C(=O)N3CCN(C)CC3)CC[C@]3(C)[C@H](CC[C@@H]4[C@@]5(C)CC(=C/c6ccncc6)/C(=N/O)C(C)(C)[C@@H]5CC[C@]43C)[C@@H]12` as the compound, how does the growth read?
**A.** 69%

**Q.** For `CN1CCN(Cc2ccc3c(NNC(=O)c4ccccc4)nc4cc(F)ccc4n23)CC1`, which growth is on record?
**A.** 28%

**Q.** How did the growth turn out when `CCOC(=O)c1c2c(n3ccc(C)cc13)C(=O)c1ccccc1C2=O` was run?
**A.** 70.5%

**Q.** Which growth does the source give for `CCCC(=O)NC(c1ccc2c(c1)OCO2)c1ccc2cccnc2c1O` (stereo not drawn) here?
**A.** -4.35% (active)

**Q.** With `Cc1nc2sc(C(=O)Nc3ccccc3)c(N)c2cc1C(=O)c1ccccc1` as the compound, how does the growth read?
**A.** 50.2%

**Q.** How did the growth turn out when `COC(=O)c1ccc2c(c1)C(=O)c1c-2n(CCCN)c(=O)c2cc([N+](=O)[O-])ccc12` was run?
**A.** -78.2% (active)

**Q.** How did the growth turn out when `CO[C@]12C=C/C(=C(/C(=O)OCc3cccnc3)C(=O)CCCCCCCC[C@@]3(OC)C=C/C(=C(/C(=O)OCc4cccnc4)C(=O)CCCCCCCC1)O3)O2` was run?
**A.** -4.14% (active)

**Q.** `Brc1c2c(c(Br)c3ccccc13)CCCC2` was tested. Which growth did it give?
**A.** 75.5%

**Q.** For `Cc1cc2c([nH]1)CSc1cc(S(=O)(=O)c3ccccc3)c(=O)[nH]c1-2`, which growth is on record?
**A.** 23.3% [100 µM]

**Q.** `CC1=C(Nc2ccc(N3CCN(C)CC3)cc2)C(=O)c2cncnc2C1=O` was tested. Which growth did it give?
**A.** 84.9%

**Q.** How did the growth turn out when `CCCCCCC1(C)NCCO1` (stereo not drawn) was run?
**A.** 100%

**Q.** `C#CCOc1cccc(Nc2ncnc3ccc(NC(=O)CCl)cc23)c1` was tested. Which growth did it give?
**A.** -76.3% (active)

**Q.** `COc1ccc(C(=O)C2C(c3ccc(OC)cc3)CN(C)C23C(=O)Nc2ccccc23)cc1` (stereo not drawn) was tested. Which growth did it give?
**A.** 76.4%

**Q.** `CCN(CC)CCNC(=O)c1cn2ncnc(Oc3ccc(NC(=O)Nc4ccc(Cl)c(C(F)(F)F)c4)c(F)c3)c2c1C` was tested. Which growth did it give?
**A.** -52.3% (active)

**Q.** For `CC(=O)OCc1nc(C#N)c(N(C)C)o1`, which growth is on record?
**A.** 90.3%

**Q.** With `CN[C@]12CC3(C=CC(=O)C=C3)O[C@@]1(Cc1ccc(OC)cc1)N(C)C(=O)N2` as the compound, how does the growth read?
**A.** -46.5% (active)

**Q.** With `C=C(CNCCc1ccc(O)cc1)[C@@H]1CC[C@]2(CO)CC[C@]3(C)[C@H](CC[C@@H]4[C@@]5(C)CCC(NCCO)C(C)(C)[C@@H]5CC[C@]43C)[C@@H]12` (stereo partly drawn) as the compound, how does the growth read?
**A.** -67.2% (active)

**Q.** With `O=C1/C(=C\c2cn(-c3ccccc3)nc2-c2ccc(-c3cccs3)cc2)CCc2ccccc21` as the compound, how does the growth read?
**A.** 24.7%

**Q.** `Cc1ccc(-c2nn(-c3ccccc3)cc2C=C2C(=O)ON=C2C(C)C)cc1` was tested. Which growth did it give?
**A.** 74%

**Q.** With `CC/C(=C(/c1ccc(Cl)cc1)c1ccc(OCCN2CCCC2)cc1)c1ccc(OC)cc1` as the compound, how does the growth read?
**A.** 82.7%

**Q.** `Cc1c(-c2nc3ccc(F)cc3c(=O)[nH]2)c2ccccc2n1C` was tested. Which growth did it give?
**A.** 42%

**Q.** With `COC1=CC(c2ccc[nH]2)=N/C1=C\c1[nH]c(C)c(C(=O)OCc2ccccc2)c1C` as the compound, how does the growth read?
**A.** -59.6% (active)

**Q.** How did the growth turn out when `COc1ccc(C/C(C)=C(/c2ccc(OCCN3CCCCC3)cc2)c2ccc(OC(=O)NCc3ccccc3)cc2)cc1` was run?
**A.** -80.9% (active)

**Q.** For `CC(C)N1CN2C(=S)NC3C2N(C1)C(=S)N3C` (stereo not drawn), which growth is on record?
**A.** 90.2%

**Q.** Which growth does the source give for `CCCCN[C@H]1CC[C@@]2(C)[C@@H](CC[C@@]3(C)[C@H]2[C@H](O)C[C@H]2/C(=C(\CCC=C(C)C)C(=O)OC)[C@@H](OC(C)=O)C[C@@]23C)[C@@H]1C` here?
**A.** 93%

**Q.** With `O=[N+]([O-])c1ccc(-c2nc(N3CCOCC3)c3c4c(sc3n2)CCCC4)cc1` as the compound, how does the growth read?
**A.** 79.3%

**Q.** `COc1cc(N2C(=O)[C@H](O)C2c2ccc(SC)cc2)cc(OC)c1OC` (stereo partly drawn) was tested. Which growth did it give?
**A.** -19.8% (active)

**Q.** With `C#Cc1ccc(NC(=O)c2ccc(/C=C/C(=O)c3nccn3C)cc2)cc1` as the compound, how does the growth read?
**A.** -26.7% (active)

**Q.** For `Cc1nnc(NC(=O)c2nc(S(=O)(=O)Cc3ccc(F)cc3)ncc2Cl)s1`, which growth is on record?
**A.** -67.3% (active)

**Q.** How did the growth turn out when `Cc1ccccc1/C=C1\CN(C(=O)OC(C)(C)C)C/C(=C\c2ccccc2C)C1=O` was run?
**A.** 20.8%

**Q.** `C[C@]12C=CC(=O)C=C1CCC1C2[C@@H](O)C[C@@]2(C)C1CC[C@]2(O)C(=O)COC(=O)CCC(=O)O` (stereo partly drawn) was tested. Which growth did it give?
**A.** 103%

**Q.** With `O=C(Cn1c2c(c3ccccc31)CCCC2)Nc1ccc(-c2nc3ccccc3s2)cc1` as the compound, how does the growth read?
**A.** 94.9%

**Q.** `Cc1cc(Cl)ccc1Nc1nc(C(F)(F)F)ccc1C(=O)N/N=C/c1ccc([N+](=O)[O-])cc1` was tested. Which growth did it give?
**A.** -13.3% (active)

**Q.** `O=C(Nn1c2c(sc1=NCc1ccccc1)C(=O)c1ccccc1C2=O)c1cc2ccc1CCc1ccc(cc1)CC2` was tested. Which growth did it give?
**A.** 52.9%

**Q.** Which growth does the source give for `CC(C)c1ccc(COCc2cc(CN3CCCC3)c(O)c3ncccc23)cc1` here?
**A.** -40.1% (active)

**Q.** Which growth does the source give for `Cn1cccc1C(=O)C1C(c2cccc([N+](=O)[O-])c2)C2C3CCCCC3CN2C12C(=O)Nc1ccc(Cl)cc12` (stereo not drawn) here?
**A.** 52.3%
